Hits are enriched below; roughly 0.97% of the tested compounds scored in any of these assays.
TLR9-MyD88 block – inhibitors of TLR9-MyD88 association in cells, primary screen, cell-based, CHO, BLA complementation, fluorescence; Toll-like receptor 9 (Homo sapiens) + Myeloid differentiation primary response protein …; CCF4 FRET ratio; inhibition, % at 4.98 µM; hit rate 0.21% among 340,000; AID 504734, 2011;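 active = inhibition above the mean over all tested compounds plus 3 SD, cut at about 21% in these data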;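 also: 0% = DMSO only wells and 100% = clavulanate BLA inhibitor control wells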
Target sequence (Q99836 whole entry, looked up): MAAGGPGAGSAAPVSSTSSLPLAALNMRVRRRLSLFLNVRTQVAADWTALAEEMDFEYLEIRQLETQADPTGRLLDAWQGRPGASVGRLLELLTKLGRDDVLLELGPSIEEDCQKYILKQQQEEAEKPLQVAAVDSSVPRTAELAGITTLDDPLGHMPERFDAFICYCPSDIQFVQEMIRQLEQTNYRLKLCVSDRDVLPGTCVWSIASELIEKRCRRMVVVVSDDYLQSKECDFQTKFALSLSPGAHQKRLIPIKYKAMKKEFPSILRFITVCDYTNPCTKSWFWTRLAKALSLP
Target sequence (Q9NR96 whole entry, looked up): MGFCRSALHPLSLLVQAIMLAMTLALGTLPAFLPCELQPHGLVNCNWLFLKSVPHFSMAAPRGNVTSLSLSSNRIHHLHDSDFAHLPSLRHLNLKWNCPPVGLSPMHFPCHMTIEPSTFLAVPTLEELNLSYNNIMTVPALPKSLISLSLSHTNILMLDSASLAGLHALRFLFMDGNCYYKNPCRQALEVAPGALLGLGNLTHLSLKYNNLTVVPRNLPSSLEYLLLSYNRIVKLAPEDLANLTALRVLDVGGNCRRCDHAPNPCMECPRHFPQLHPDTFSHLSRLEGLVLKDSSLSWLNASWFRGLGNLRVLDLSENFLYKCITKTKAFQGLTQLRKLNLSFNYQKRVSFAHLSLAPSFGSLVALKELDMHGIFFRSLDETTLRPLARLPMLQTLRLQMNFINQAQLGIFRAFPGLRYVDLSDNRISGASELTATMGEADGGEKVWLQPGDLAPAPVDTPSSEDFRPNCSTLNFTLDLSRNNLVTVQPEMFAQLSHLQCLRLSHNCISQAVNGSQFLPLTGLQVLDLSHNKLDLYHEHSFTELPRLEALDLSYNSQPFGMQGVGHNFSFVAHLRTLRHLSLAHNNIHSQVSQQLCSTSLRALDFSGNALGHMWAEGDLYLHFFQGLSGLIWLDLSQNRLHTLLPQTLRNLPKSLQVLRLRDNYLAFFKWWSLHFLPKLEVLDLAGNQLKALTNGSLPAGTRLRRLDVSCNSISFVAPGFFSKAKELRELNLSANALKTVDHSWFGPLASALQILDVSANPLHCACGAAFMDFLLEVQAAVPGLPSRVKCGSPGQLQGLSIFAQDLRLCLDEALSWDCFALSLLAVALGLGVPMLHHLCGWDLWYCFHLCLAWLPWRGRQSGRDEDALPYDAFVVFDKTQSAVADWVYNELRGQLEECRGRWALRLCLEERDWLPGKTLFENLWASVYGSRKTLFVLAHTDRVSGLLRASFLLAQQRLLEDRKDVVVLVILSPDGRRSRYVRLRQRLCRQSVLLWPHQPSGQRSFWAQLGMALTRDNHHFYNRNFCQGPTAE
NOD2 RIPK2 PPI – NOD2-RIPK2 binding disruptors in cells, primary screen, fluorescence, CHO cells, BLA complementation; hit rate 0.38% among 360,000; CCF4 ratio; Receptor-interacting serine/threonine-protein kinase 2 (Homo sapiens), O43353; AID 624267, 2012; inhibition, % at 4.98 µM; in the data active = inhibition above about 21%;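 also: 0% = vehicle only and 100% = reference blocker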
A1 inh – caspase 3/7 activation in MEF A1-2A-BIM cells, primary screen, A1 inhibitor project, cell-based, luminescence, HTS; Caspase-Glo 3/7 luminescence, 3 h; percent of clofoctol response, vehicle zero; AID 2462, 2010; caspase activation, % (test concentration not listed); hit rate 0.066% among 330,000;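 active = over half of replicate activation scores above 10%, or exactly half above 10 with the replicate mean above 10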
NTR1 agonist – agonists of human NTR1, primary screen, imaging, U2OS cells, beta-arrestin-GFP, high content; Neurotensin receptor type 1 (Homo sapiens), P30989; NTR1-U2OS beta-arrestin-GFP spot imaging, agonist mode; activation, % at 20 µM; hit rate 0.17% among 330,000; AID 493036, 2011;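 active = activation at or above 40% of the spot to cytoplasm intensity ratio, with at least 20 cells analyzed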;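 also: 0% = DMSO without peptide and 100% = 100 nM NTR1 peptide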
B2AR ag – beta2AR agonists driving receptor internalization, primary screen, cell-based, FAP fluorogen, flow cytometry; Beta-2 adrenergic receptor (Homo sapiens), P07550; Am2.2-beta2AR cells; response, % (no concentration beside the values); hit rate 0.43% among 340,000; AID 504454, 2011;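 active = response above a set limit, near 3 SD of response in nonfluorescent compounds, cut at about 42% in these data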
TLR4 MyD88 comp – inhibitors of TLR4-MyD88 association in cells, primary screen, cell-based, HeLa CL3-4, BLA complementation, FRET ratio; Toll-like receptor 4 (Homo sapiens) + Myeloid differentiation primary response protein …; HeLa CL3-4 TLR4/MyD88 BLA complementation; inhibition, % at 8.4 µM; hit rate 0.18% among 200,000; AID 861, 2007; in the data active = inhibition above about 25%;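 also: 0% = vehicle and 100% = reference inhibitor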
TLR9-MyD88 cf – TLR9-MyD88 association inhibitors, retest, confirmation, cell-based, CHO, BLA complementation, fluorescence, triplicate; CCF4 FRET ratio; hit rate 51% among 680; inhibition, % at 4.98 µM; shares compounds with TLR9-MyD88 block;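 active = mean inhibition across three repeats above about 21% taken from the earlier screen, limit read from the data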;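 also: blue over green emission ratio reports constitutive TLR9 MyD88 association via BLA complementation; 0% = DMSO vehicle wells and 100% = clavulanate BLA inhibitor wells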
BLA counter-1 – beta-lactamase reporter inhibitors in CHO cells, artefact control for TLR9-MyD88 binding inhibitor project, cell-based, fluorescence; shares compounds with TLR9-MyD88 block; CHO-BLA cells, CCF4 FRET ratio, BLA reporter; inhibition, % at 4.98 µM; hit rate 7% among 680; AID 540251, 2011;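 active = mean inhibition above a 50% cutoff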;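 also: counterscreen of TLR9-MyD88 hits on CMV-driven BLA in CHO-K1 cells; 0% = DMSO alone and 100% = clavulanate blocking BLA; higher means less blue over green ratio so more BLA blockade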
TLR9 CHO cytotox – CHO cell viability loss – luminescence, single concentration, cytotoxicity control for TLR9-MyD88 binding inhibitor project; shares compounds with TLR9-MyD88 block; TLR9-MyD88 CHO cells cytotoxicity; inhibition, % at 4.98 µM; hit rate 39% among 680; in the data active = inhibition above about 11%
NOD2-RIPK2 conf – NOD2-RIPK2 binding disruptors, retest, confirmation, fluorescence, CHO cells, BLA complementation, triplicate; hit rate 70% among 1,200; AID 624370, 2012; shares compounds with NOD2 RIPK2 PPI; CCF4 FRET; inhibition, % at 4.98 µM;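 active = mean inhibition across replicates above a set limit taken from the earlier primary screen, cut at about 21% in these data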;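 also: 0% = DMSO-only wells and the high end = clavulanate BLA-blocked wells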
BLA counter-2 – NOD2-RIPK2 counterscreen BLA reporter activity; shares compounds with NOD2 RIPK2 PPI; CHO BLA reporter, CCF4 FRET ratio; inhibition, % at 4.98 µM; hit rate 57% among 1,200; AID 624371;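 active = mean inhibition above the low-control mean inhibition plus three low-control SD, cut at about 11% in these data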;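 also: 0% = DMSO only wells and 100% = clavulanate high control wells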
Starred values were filed as active, the others as inactive; nt = no result shown.

SMILES | TLR9-MyD88 block | NOD2 RIPK2 PPI | A1 inh | NTR1 agonist | B2AR ag | TLR4 MyD88 comp | TLR9-MyD88 cf | BLA counter-1 | TLR9 CHO cytotox | NOD2-RIPK2 conf | BLA counter-2
CN(C(=O)CN1C(=O)c2cccc(N)c2C1=O)C1CCCCC1 | 29* | 61* | 1 | 0 | -19 | nt | 17 | 20 | 2 | 51* | 49*
CCN(CC)CCNc1ncnc2c1sc1nc(N3CCOCC3)c3c(c12)CCCC3 | 0 | 4 | -1 | 16 | 25 | nt | nt | nt | nt | nt | nt
Cc1ccc(CNC(=O)c2cccc3c2C(=O)c2ccc(N4CCCCC4)cc2S3(=O)=O)cc1 | 25* | 27* | -1 | 3 | -4 | nt | 12 | 13 | 0 | 31* | 33*
CCNc1nc(Oc2ccc(=O)n(-c3ccccc3)n2)nc(N2CCOCC2)n1 | -7 | -3 | -1 | -2 | 4 | 1 | nt | nt | nt | nt | nt
COc1ccccc1CNC(=O)CN1C(=O)c2cccc(N)c2C1=O | 36* | 31* | -3 | -1 | -2 | nt | 14 | 20 | 10 | 46* | 49*
CCOC(=O)c1sc(-c2ccc(C(F)(F)F)cc2)nc1O | 28* | 25* | 0 | 0 | 8 | nt | 14 | 18 | 0 | 65* | 67*
O=C(O)C1=C[C@@H](O)[C@@H](O)[C@H](O)C1 | 1 | -1 | nt | nt | -10 | nt | nt | nt | nt | nt | nt
COC(=O)c1ccc(NC(=O)c2nc(S(=O)(=O)Cc3cccc(C)c3)ncc2Cl)cc1 | 42* | 18 | 2 | -2 | 29 | nt | 33* | 27 | 100* | nt | nt
COC(=O)c1ccccc1NC(=O)Nc1ccc(Cl)cn1 | 0 | -18 | -1 | 0 | -536 | -2 | nt | nt | nt | nt | nt
CCCCCn1c(=O)[nH]c2cc(C(=O)NCCCN(C)Cc3ccccc3)ccc2c1=O | 6 | -2 | 1 | -1 | 13 | -3 | nt | nt | nt | nt | nt
COc1ccc(S(=O)(=O)N2CCNC(=O)C2)cc1Br | 22* | 6 | -1 | 1 | 7 | 14 | -3 | 0 | 2 | nt | nt
Cc1nn(C)c(C)c1/C=N/NC(=O)CCn1nc(C)c([N+](=O)[O-])c1C | 28* | -1 | 1 | -1 | 4 | -4 | -2 | 1 | -1 | nt | nt
Cc1ccsc1CN1CCN(c2ccccn2)CC1 | -1 | -3 | 2 | 0 | 1 | -4 | nt | nt | nt | nt | nt
COc1cccc(NC(=O)c2nc(S(C)(=O)=O)ncc2Cl)c1 | 45* | 74* | 0 | 3 | 16 | nt | 42* | 33 | 100* | 67* | 32*
COc1ccc(OC)c(C=Cc2ccc([N+](=O)[O-])cc2)c1 | 34* | 43* | nt | nt | nt | nt | 26* | 27 | 7 | 46* | 53*
O=C(CCc1ccc(O)cc1)c1c(O)cc(O)cc1O | -13 | 2 | -2 | -1 | 5 | nt | nt | nt | nt | nt | nt
COc1ccc(/C=N/Nc2ccc([N+](=O)[O-])cc2)cc1O | 37* | 28* | -4 | 1 | 6 | nt | 28* | 24 | 10 | 43* | 47*
CC(=O)Nc1ccc(NC(=O)c2nc(S(=O)(=O)Cc3cccc(C)c3)ncc2Cl)cc1 | 27* | 82* | 1 | 1 | 18 | nt | 44* | 34 | 97* | 81* | 44*
CC(O)CN(CC(C)O)c1ccc2c(c1)Cc1cc([N+](=O)[O-])ccc1-2 (stereo not given) | 53* | 60* | nt | nt | -34 | nt | 44* | 45 | 5 | 22* | 70*
Nc1ccc(Oc2ccc3c(c2)OCO3)cc1 | -9 | -1 | 0 | 5 | 3 | -1 | nt | nt | nt | nt | nt
Fc1ccccc1N1CCN(Cc2cc(-c3ccccc3)on2)CC1 | 21* | 8 | 2 | 0 | -2 | nt | 1 | 3 | 4 | nt | nt
CCCc1cc(Nc2cccc(OC)c2)n2ncnc2n1 | 0 | 2 | 1 | 3 | 3 | 6 | nt | nt | nt | nt | nt
COc1ccc(OC)c(/C=C/c2nc3ccccc3[nH]c2=O)c1 | 28* | 14 | 0 | 4 | -6 | nt | 30* | 32 | 0 | nt | nt
CC(C)(C)NC(=O)NC(=O)COC(=O)c1ccc2c(c1)S(=O)(=O)N=C1CCCCCN12 | 2 | 1 | 0 | 2 | 0 | 2 | nt | nt | nt | nt | nt
COc1ccc(CNn2c(-c3cccs3)nc3ccccc3c2=O)cc1OC | 22* | -12 | 0 | 7 | -10 | -1 | 1 | 1 | 12* | nt | nt
CC(=O)C1CCC2C3CCC4=CC(=O)CC[C@]4(C)[C@@]3(F)C(O)C[C@]12C (stereo not given in full) | 6 | -8 | 1 | 0 | -15 | nt | nt | nt | nt | nt | nt
Cc1cc2nc(/C=C/c3nc4cc(C)c(C)cc4[nH]3)[nH]c2cc1C | 40* | 25* | -6 | nt | 7 | nt | 30* | 32 | -2 | 32* | 43*
COc1ccc(NC(=O)C2CCN(c3ncnc4c3nc3n4CCCCC3)CC2)c(OC)c1 | -9 | 4 | 0 | 2 | -24 | nt | nt | nt | nt | nt | nt
COc1cc(C(=O)Nc2ccc(C(C)=O)cc2)c(Br)c(OC)c1OC | 21* | 11 | 0 | -1 | 3 | 0 | 1 | -2 | 5 | nt | nt
CCOC(=O)c1c(NC(=O)COC(=O)c2cccc([N+](=O)[O-])c2)sc(C(=O)N(C)C)c1C | 0 | -20 | nt | nt | nt | nt | nt | nt | nt | nt | nt

High-throughput results as filed in PubChem BioAssay.
